# Whole data set: some 39,000 sequences, median “fluorescence intensity (a.u.)” near 4,300, cut for the highest 2% near 39,000. For the sample, the highest values were picked, then their nearest neighbours and some sequences at random.
# Biological target: T1, OsSMF1 (Oryza sativa, UniProt Q6ZLB0 1-436)
# T1 sequence: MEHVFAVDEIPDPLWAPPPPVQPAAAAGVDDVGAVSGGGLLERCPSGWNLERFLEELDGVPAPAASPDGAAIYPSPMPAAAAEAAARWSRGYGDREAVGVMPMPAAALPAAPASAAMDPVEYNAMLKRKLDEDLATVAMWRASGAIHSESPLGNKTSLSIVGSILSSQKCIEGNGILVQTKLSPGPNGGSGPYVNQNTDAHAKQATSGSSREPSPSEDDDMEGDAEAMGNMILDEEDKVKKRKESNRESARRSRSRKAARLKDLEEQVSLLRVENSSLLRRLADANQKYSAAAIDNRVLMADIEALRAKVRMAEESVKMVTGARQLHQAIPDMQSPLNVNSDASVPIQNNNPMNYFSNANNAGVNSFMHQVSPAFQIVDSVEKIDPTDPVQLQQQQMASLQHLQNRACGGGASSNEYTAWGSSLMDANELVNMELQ
# Test: protein-binding microarray (RPBM); PBS, 2% BSA, 51.3 ng/ul salmon testes DNA, 50 uM zinc acetate, 200 nM TF, 25 C, 1 h; high values mean tight binding
# Conditions: protein: recombinant; tags: N-terminal polyhistidine and DsRed monomer fusion (pET32a); chain copies: 2; label: CyDye5-dUTP incorporated in the synthesized complementary strand; 3' TTTTT single-stranded linker to array surface; dsDNA, one strand shown
# Summary of the method: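 The binding signal for each feature is its fluorescence intensity in arbitrary units. An Axon 4000B scanner was used to read a custom Agilent array that had been made double-stranded with Cy5-dUTP primer extension, blocked with 2% BSA, incubated at 25 °C for 1 h with 200 nM protein in PBS, 2% BSA, salmon testes DNA and 50 µM zinc acetate, and washed. The protein was an N-terminal polyhistidine–DsRed transcription factor fusion from E. coli BL21-CodonPlus, purified on Ni–NTA.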
row,Sequence,binding signal
1,GTTTTGGAGGGCGGTTTTGCTGACGTGGCGCTGACATGGCCGGAGTCACCTAGTGCAG,32800 fluorescence intensity (a.u.)
2,AGGACACGTAGCATTTCCTCCTCAAGCAAGAGGAGCAGTACGGAGTCACCTAGTGCAG,4000 fluorescence intensity (a.u.)
3,CTGTTTCGCTGACGTGACGCCTACGTGGCATCCCAGTCATCGGAGTCACCTAGTGCAG,40300 fluorescence intensity (a.u.)
4,GGGCTGGGGAAAATGATCGACTACTTTTAACCATTTCAGTCGGAGTCACCTAGTGCAG,3420 fluorescence intensity (a.u.)
5,TCGCCCGCGCCCACTGACACGTGGGGCCCGGCACGTGGGCCGGAGTCACCTAGTGCAG,11500 fluorescence intensity (a.u.)
6,ACGACACTACCAATTGTTTGGCCTTCAATCCAAACTAGCACGGAGTCACCTAGTGCAG,3500 fluorescence intensity (a.u.)
7,TGTTGTGCTGGTTGGTTCCAGATCTAACAGTGACAGTGCGCGGAGTCACCTAGTGCAG,4380 fluorescence intensity (a.u.)
8,CCACGGGTTCTTCCTCGATGCCTTCTCCGGCGCCGTCCGGCGGAGTCACCTAGTGCAG,45300 fluorescence intensity (a.u.)
9,CCCTGTCCTGAAACGCCGTGACGGCTTCTCCTTCTCCCTCCGGAGTCACCTAGTGCAG,8960 fluorescence intensity (a.u.)
10,TTCACACCCAGATAAATACAGCCTACTAGACCAATAGCCACGGAGTCACCTAGTGCAG,40000 fluorescence intensity (a.u.)
11,GATATAATTGCCACGTAAGCGCCACGTCAATGCCACGTGCCGGAGTCACCTAGTGCAG,52100 fluorescence intensity (a.u.)
12,CTACATCAGCTATATCTATTGTTGCTCTTACACTAAATTACGGAGTCACCTAGTGCAG,23700 fluorescence intensity (a.u.)
13,TAGTACCAAAGTATTTGTGTGTCACTATGATGTCCTGCCTCGGAGTCACCTAGTGCAG,6010 fluorescence intensity (a.u.)
14,AAACATAACAATATTTTCAACATAAAACAAATAATGTTATCGGAGTCACCTAGTGCAG,3530 fluorescence intensity (a.u.)
15,CGCCCGAGAGCGAACGGCCGTCTGCCACGTCACTTTCGCCCGGAGTCACCTAGTGCAG,29100 fluorescence intensity (a.u.)
16,TTCCTCCATCTTGACGTGGGACCCACCTGGAGATTCATCTCGGAGTCACCTAGTGCAG,4710 fluorescence intensity (a.u.)
17,CAAACAAGCCACGTAGATGCCACGTCATCCAAAACCGCCTCGGAGTCACCTAGTGCAG,29600 fluorescence intensity (a.u.)
18,TGCGCCGCCGCCGCCGCCGCCGCTGCGGCGTGCATCCGCCCGGAGTCACCTAGTGCAG,37400 fluorescence intensity (a.u.)
19,CAGTTAACCACCTAACTGATCAAACTCATTCATGTCACTCCGGAGTCACCTAGTGCAG,5110 fluorescence intensity (a.u.)
20,TATGCGTGGGTCACTGGGCCCACACGTCATCCTCACGTGGCGGAGTCACCTAGTGCAG,49000 fluorescence intensity (a.u.)
21,CCGCCACCCGCTGCCCGGGGAGCTCCGCCTTCACCTCCGCCGGAGTCACCTAGTGCAG,7820 fluorescence intensity (a.u.)

row,Sequence,binding signal
1,GGAGCTGAGGAGGGACAGCGAGCCAGCGAGGGAGGTGGGGCGGAGTCACCTAGTGCAG,3160 fluorescence intensity (a.u.)
2,TTTTATCACATCGTTTTAATTTCAACCAAACTTTCAATTTCGGAGTCACCTAGTGCAG,32600 fluorescence intensity (a.u.)
3,AATCTATGCATATATATATATATATATATGTCTAGATTCACGGAGTCACCTAGTGCAG,3240 fluorescence intensity (a.u.)
4,GTGGAGTGCGGTGGACGGAGCGGCGGGGCGGGGCGGTCAGCGGAGTCACCTAGTGCAG,6720 fluorescence intensity (a.u.)
5,TGTCGGTACTTTCATACGTCATCTATGTATGAGTCGGTTTCGGAGTCACCTAGTGCAG,10600 fluorescence intensity (a.u.)
6,AAGCTGTTTCACAAGGCAGTTTTGCATACGTGGCGGGCTGCGGAGTCACCTAGTGCAG,21500 fluorescence intensity (a.u.)
7,GCTAGCGCGCATTGACCAAGATCCGATTTGTATGCTAGTGCGGAGTCACCTAGTGCAG,4060 fluorescence intensity (a.u.)
8,CCAAGTTCGGCTGGTCGCCACGCCACCCATCTCCATCTTCCGGAGTCACCTAGTGCAG,4140 fluorescence intensity (a.u.)
9,ACAAGTACTACACGCGAATGTATTTCAATAGAAATTTATCCGGAGTCACCTAGTGCAG,35600 fluorescence intensity (a.u.)
10,CATAGATTAATATGAAATATATAACTCCACAAATATGCAACGGAGTCACCTAGTGCAG,3500 fluorescence intensity (a.u.)
11,AGACCGCTCGCGCGTACGTGACGCGATCGGGCAGCGCGGGCGGAGTCACCTAGTGCAG,4060 fluorescence intensity (a.u.)
12,CCTTTTATCCGCTCTACGGACGCAGTCCACGTCAGCCGACCGGAGTCACCTAGTGCAG,39200 fluorescence intensity (a.u.)
13,GCGAAGAACGCTTGCACTTGTGTGCAGCGACGCGCGAATTCGGAGTCACCTAGTGCAG,4440 fluorescence intensity (a.u.)
14,AATCGTGCTCGATTGACCTCACTAATTCATCCCTGTAACCCGGAGTCACCTAGTGCAG,25700 fluorescence intensity (a.u.)
15,TGCGATTGATTCGGTATTAGAGCCTGCATACGTGTCATCTCGGAGTCACCTAGTGCAG,22100 fluorescence intensity (a.u.)
16,CACAAATGAAGAAACAAGGTGTTGCATCACCAGTCATGGGCGGAGTCACCTAGTGCAG,6740 fluorescence intensity (a.u.)
17,CTTTGTCTTAGTATGGTGACTGGTTGCAAATTGATTTGGTCGGAGTCACCTAGTGCAG,3410 fluorescence intensity (a.u.)
18,AAGAGGATCGCAATCGTGAAAACTTCGCAAGTGTTCAGAACGGAGTCACCTAGTGCAG,59100 fluorescence intensity (a.u.)
19,CTTGCATTCCTTTTCTTCTCCTGAACTATATAAACACACTCGGAGTCACCTAGTGCAG,3290 fluorescence intensity (a.u.)
20,CCCATCTACCCACCCTCCGACACGTGGGCCCCACCCCGACCGGAGTCACCTAGTGCAG,11000 fluorescence intensity (a.u.)
21,TCGTGCTACAGATCTATAGCACACTACTCTTCTCTCTCTTCGGAGTCACCTAGTGCAG,3370 fluorescence intensity (a.u.)

# Source: article PMC7819943, “Rice protein-binding microarrays: a tool to detect cis-acting elements near promoter regions in rice”
